Data on 67 molecules can be found in ChEMBL document CHEMBL4513216, “Probing the Open Global Health Chemical Diversity Library for Multistage-Active Starting Points for Next-Generation Antimalarials” (ACS Infect Dis, 2020).

The structures appear in SMILES notation. Out of some 69,000 compounds screened, about 8,600 (12%) showed an effect of 50% or more. The list comes from a sample in which strong results are over-represented; it also holds similar structures and randomly drawn compounds.

This assay has as its system Plasmodium berghei. The assay can be described thus: Screen against P. berghei liver stage (PbLuc), transformed with Luciferase, at 10uM. The assay is classed as functional, HepG2. The settings on record: tested at 10 uM.
Turning to `CNC(=O)NCC1CCC2(CCN(C(=O)c3cccnc3)CC2)CO1` (configuration not stated), the INHIBITION came to 41.2%.

Take `CC1=N[C@@]2(CC[C@@H]3CN(CC4CC4)C[C@@H]32)C(=O)N1CC1CC1`: the INHIBITION came to 12.4%. Consider `Cc1cnn(CC2CCCN2C(=O)c2csc(-c3nnc[nH]3)n2)c1` (configuration not stated), for which the INHIBITION turned out to be -73.2%.

As for `O=c1oc2ccccc2n1CCCN1CCCC1c1ccc(O)cc1` (configuration not stated), the INHIBITION is recorded as 6.61%. Turning to `c1csc(CCNC2CCc3ncnn3C2)c1` (configuration not stated), the INHIBITION stood at 68.8%. With `c1ccc(-c2ncc3c(n2)C2(CCN(CC4CC4)C2)COC3)cc1` (configuration not stated) the figure was 66.2%. The value for `CN(Cc1cnc(N)nc1)C(=O)c1coc(COc2cccc(F)c2)n1` was 0.546%; that for `O=c1[nH]nc(CNCc2ccc(OC34CCCN(CC3)C4)cc2)[nH]1` (configuration not stated) was 21.085%; that for `CC(C(=O)NCC(C)(C)c1ccc(Br)cc1)n1cncn1` (configuration not stated) was 23.1%. With `CC(C)OCCCNC(=O)CC1(Cn2cnnn2)CCCCC1` the figure was -22.2%; with `Cc1cc(C)c2c(c1)C1(CC(=O)Nc3c1cnn3C(C)C)C(=O)N2` (configuration not stated), -20.5%. Turning to `CN1[C@@H](c2ccccc2)[C@@H](C(=O)NCc2ccccn2)C[C@@]1(C)C(=O)O`, the INHIBITION is on record as 60.1%. The value for `O=C(O)Cn1nc(C2CC2)c2c(-c3cccs3)ccnc21` was 11.6%; that for `CN(C)C(=O)CCc1cncc(C2CCCN2Cc2ccccn2)n1` (configuration not stated) was -1.85%.

Regarding `CCCn1ncc(CN2C[C@@H]3CCCN3C[C@@H]2CCSC)c1C`, the INHIBITION came to 57.4%.

Consider `O=C(CCc1nc2cc(Br)cnc2[nH]1)NCc1cccnc1`, for which the INHIBITION was -2.92%.

Take `O=C(Cc1cccnc1)N1CCC2(CC1)CCN(C1CCOCC1)CC2`: the INHIBITION is 8.44%. The value for `O=C(NCC1CCCO1)c1cc(COc2ccccc2F)[nH]n1` (configuration not stated) was 16.8%; that for `CCC(NC(=O)C1CCN(S(C)(=O)=O)CC1)c1ccc(C)c(C)c1` (configuration not stated) was 58.5%; that for `CCS(=O)(=O)CCN(C)Cc1cc(C)ccc1OC` was 21.1%. With `CCc1ccc(C(=O)N2CCCN(Cc3csc(CC)n3)CC2)o1` the figure was -7.25%. With `CCc1cccc(NC(=O)N2CCn3cnc(COC)c3C2)c1` the figure was -2.35%.

As for `CCC(C)NC(=O)c1cc(S(=O)(=O)N2CCCC2)c(C)s1` (configuration not stated), the INHIBITION is listed as 28.3%. `O=c1[nH]nc(C2CC2)n1-c1cccc(Cl)c1`: the INHIBITION is -21.7%. As for `CCc1ccc(-c2noc(Cn3nc(C(N)=O)ccc3=O)n2)cc1`, the INHIBITION came out at -16.3%.

On to `CN(C)c1ncccc1CNS(=O)(=O)c1ccccc1Cl`, for which the INHIBITION is recorded as -4.16%. With `COCCN(C(=O)c1ccccn1)c1nc2c(s1)CCc1c-2cnn1C` the figure was 59.3%.

Consider `CC(C)CN1CCCC1c1ccc(C(=O)Nc2ccc3[nH]nnc3c2)s1` (configuration not stated), for which the INHIBITION is 51.1%. With `Cc1ccc(C2(O)CCN(C(=O)c3sccc3S(N)(=O)=O)CC2)nc1` the figure was -11.3%. The value for `Cc1nnc(C(C)Nc2cccc(COCCOC(C)C)c2)o1` (configuration not stated) was 21.5%; that for `COC(=O)c1ccn(COc2ccccc2Cl)n1` was -15.5%; that for `COc1ccccc1N1CCC(CNCc2cccc(C#N)c2)C1` (configuration not stated) was 53.3%. With `O=C(Cc1ccc2c(c1)OCCO2)NC1CC1` the figure was -60.4%; with `COCC(=O)N1CCC2(CC1)C(=O)N(Cc1cccnc1)CCN2C`, 43.2%.

Regarding `Cc1nc(C)n(CCNC2CCN(c3ncnc4c(C)csc34)CC2)n1`, the INHIBITION is reported as -12.4%.

On to `c1cncc(-c2noc(CNc3ncnc4c3CCNCC4)n2)c1`, for which the INHIBITION was determined as 8.74%. The value for `CCOCC(=O)N1CCC2(CC1)COCCN2CCOC` was 12.1%; that for `CN(CCSc1ccccc1)C(=O)c1cn2c(n1)CNCC2` was 66.5%. With `Cc1cc(CSCc2csc(CS(C)(=O)=O)n2)no1` the figure was 19.4%; with `CCc1nnc2n1CCN(C(=O)CCc1ccc(C)c(Cl)c1)C2`, -27%. Regarding `CCn1cc(NC(=O)NCC(O)COc2ccccc2)cn1` (configuration not stated), the INHIBITION worked out at 60.5%. The value for `O=C1CCNc2ncc(-c3ccc(Cl)cc3)cc2CN1C1CC1` was 7.85%; that for `CC(C)(C)S(=O)(=O)CCNC(=O)c1ccc2ccccc2c1` was -35.8%; that for `O=C(NCc1cccnc1-n1cncn1)c1cc(Cl)ccn1` was 38.5%. On to `CCc1noc(C(C)N2CCC(C)CC2)n1` (configuration not stated), for which the INHIBITION is recorded as 2.97%. With `O=C(CNC1CCc2ncnn2C1)NCCc1cccs1` (configuration not stated) the figure was 12.3%; with `Cc1nc(C)n(CC2CCCN2Cc2coc(-c3cccs3)n2)n1` (configuration not stated), 22.6%; with `Oc1nc(N2CCOCC2)nc2c1CCN(Cc1ccc(F)cc1)CC2`, 38.2%. On to `Cc1cc(C2CCNCC2)nc(-c2ccsc2)n1`, for which the INHIBITION turned out to be 20.2%. On to `CN(C)C(=O)CN1CC[C@H]2CN(C3CCOCC3)C[C@@H]2C1=O`, for which the INHIBITION stood at 30.9%. With `Cc1cccnc1NC(=O)C1(n2cnnn2)CCCCC1` the figure was 49.5%; with `Cc1ccc2cc(C(=O)N3CCN(C(=O)N(C)C)CC3)ccc2n1`, 70.3%. The value for `COC(=O)NCCCn1ccnc1-c1ccccc1` was -17.4%. Take `CC(C)C(C(=O)N1CCC(N(C)c2cccnn2)CC1)n1cncn1` (configuration not stated): the INHIBITION was 36.9%.

Take `CCNC(=O)[C@@H]1C[C@@H](NC(=O)c2ccc(C)cc2O)CN1CCCSC`: the INHIBITION was 15.9%. With `Cc1nc(C)n(CC2CN(Cc3cccc(C#N)c3)CCO2)n1` (configuration not stated) the figure was 10.5%.

`Cn1nc(-c2ccccc2)c(Br)c1C(=O)O`: the INHIBITION is 36.9%.

As to `CCn1ncc(CN(C)C(=O)c2cc(C(F)(F)F)n(C)n2)c1C`, the INHIBITION is 1.86%.

For the molecule `Cc1nc(CN2CC3(CCN(c4ncccn4)C3)CC2=O)cs1` (configuration not stated), the INHIBITION was 18.2%.

Turning to `O=C(NCCOc1ccc2c(c1)OCO2)N1CCC1`, the INHIBITION is reported as 23.4%.

In the case of `CCC[C@@H]1CN(C(=O)c2cc3ccccc3cc2O)C[C@H]1N(C)C`, the INHIBITION is reported as 51.5%. `Cn1ccc(C(=O)NCc2cccc(NC(=O)C3CCC3)c2)cc1=O`: the INHIBITION turned out to be 61.1%.

As to `CCC(C(=O)NCc1cc(N2CCOCC2)ncn1)n1cccn1` (configuration not stated), the INHIBITION is recorded as 36.7%.

For `Cc1cnc(N2CCC[C@@H]3CN(S(C)(=O)=O)C[C@@H]32)nc1`, the INHIBITION was 29.8%. The value for `O=C1[C@@H]2C[C@H](O)CCN2C(=O)CN1CCSc1ccccn1` was -19.41%; that for `CCn1ncc2c1C(COC)CN(Cc1ccc(F)cc1)C2` (configuration not stated) was -2.35%. Turning to `O=C([C@H]1COC[C@H]2CN(CC3CCCC3)C[C@H]21)N1CCOCC1`, the INHIBITION worked out at 11.3%.
